Reference: PubChem BioAssay
Calls of active or inactive are those of the source.

Legend:
Albumin (Bos taurus) = Albumin (Bos taurus) (UniProt P02769); test: compounds binding labelled BSA control protein – biochemical, small-molecule microarray, Alexa647 label, 635/667 nm fluorescence, artefact control for SMM control protein annotation, profiling panel (AID 1118); conditions: BSA-A647 binding, fluorescence 635 nm, higher = more signal;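 also: score merges 667 nm emission intensity and signal-to-noise per printed compound spot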
Chain of Albumin (Bos taurus) (P02769 whole entry, looked up): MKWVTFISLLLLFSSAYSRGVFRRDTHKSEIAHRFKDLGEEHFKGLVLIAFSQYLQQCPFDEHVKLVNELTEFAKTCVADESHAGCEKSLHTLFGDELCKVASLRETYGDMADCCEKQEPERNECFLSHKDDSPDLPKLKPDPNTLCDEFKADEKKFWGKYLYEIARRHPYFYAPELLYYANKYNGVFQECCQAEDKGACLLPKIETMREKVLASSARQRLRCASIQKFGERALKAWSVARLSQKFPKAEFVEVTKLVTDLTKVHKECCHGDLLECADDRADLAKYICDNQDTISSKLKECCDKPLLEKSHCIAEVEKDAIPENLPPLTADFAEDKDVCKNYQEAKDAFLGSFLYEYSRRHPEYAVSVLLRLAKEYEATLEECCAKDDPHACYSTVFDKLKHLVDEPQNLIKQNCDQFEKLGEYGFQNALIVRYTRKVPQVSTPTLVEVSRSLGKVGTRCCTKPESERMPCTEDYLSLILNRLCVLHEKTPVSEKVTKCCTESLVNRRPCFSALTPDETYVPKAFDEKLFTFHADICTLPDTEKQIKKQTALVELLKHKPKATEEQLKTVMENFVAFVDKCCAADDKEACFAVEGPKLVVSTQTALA

[1] = probe aXIP binding to arrayed compounds – biochemical, NeuroSMM set, 635/667 nm fluorescence, primary screen (AID 1119); conditions: small-molecule microarray, higher = more signal, called active from +8 up or from −8 down;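 also: probe is the protein aXip251-270 applied at 1 µg/mL to compound-printed slides; binding of probe to printed compounds measured as 667 nm fluorescence plus signal to noise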
[2] = probe aNOTCH3 binding on compound microarray – biochemical, small-molecule microarray, 635/667 nm fluorescence, primary screen (AID 1120); conditions: higher = more signal;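 also: probe is a biotin-tagged antibody raised against NOTCH3 rather than NOTCH3 protein; score merges spot fluorescence near 667 nm with spot signal to noise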
[3] = probe aNOTCH2 binding on compound microarray – biochemical, small-molecule microarray, 635/667 nm fluorescence, primary screen (AID 1121); conditions: higher = more signal;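 also: score merges feature fluorescence read at 667 nm with its signal to noise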
[4] = molecular target: Carbonic anhydrase 2 (Homo sapiens) (UniProt P00918); test: compounds binding carbonic anhydrase 2 – biochemical, small-molecule microarray, Alexa647-labelled CAII, profiling panel (AID 1122); conditions: CAII-A647 binding fluorescence, higher = more signal
[5] = COS7 lysate on small-molecule microarray, probe aHis, 635 nm (AID 1123); conditions: COS7 cell lysate, fluorescence, higher = more signal;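 also: z-score combines 667nm fluorescence intensity with signal-to-noise per printed compound spot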
[6] = probe aLAP1 signal on lysate-treated microarray – cell lysate, small-molecule microarray, COS7 lysate, primary screen (AID 1124); conditions: probe aLAP1, fluorescence, higher = more signal;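 also: lysate comes from COS7 cells expressing LAP1 and is applied at 0.3 µg/mL; score merges spot fluorescence near 667 nm with signal-to-noise over triplicate slides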
Sam68 (KHDRBS1) = test: compounds binding KHDRBS1 protein – biochemical, small-molecule microarray, 635 nm fluorescence, primary screen (AID 1125); conditions: higher = more signal;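 also: score merges 667 nm channel intensity with signal to noise over triplicate slides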
[7] = test system: Chordin-like protein 2 (CHRDL2); test: compounds binding chordin-like 2 – biochemical, small-molecule microarray, 635 nm fluorescence, primary screen (AID 1126); conditions: fluorescence 635 nm, higher = more signal;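 also: printed compound slides probed with Chrdl2 protein at 4 µg/mL for 1 h at 4 C; score merges 667 nm emission intensity with signal to noise over three replicate slides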
[8] = molecular target: Concanavalin-A (Canavalia ensiformis) (UniProt P02866); test: compounds binding concanavalin A lectin – biochemical, small-molecule microarray, Alexa647 label, 635 nm, artefact control for SMM control protein annotation, primary screen (AID 1127); conditions: ConA-A647 binding fluorescence, higher = more signal;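 also: z combines 667 nm emission intensity with signal-to-noise across three replicate slides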
Chain of Concanavalin-A (Canavalia ensiformis) (P02866 whole entry, looked up): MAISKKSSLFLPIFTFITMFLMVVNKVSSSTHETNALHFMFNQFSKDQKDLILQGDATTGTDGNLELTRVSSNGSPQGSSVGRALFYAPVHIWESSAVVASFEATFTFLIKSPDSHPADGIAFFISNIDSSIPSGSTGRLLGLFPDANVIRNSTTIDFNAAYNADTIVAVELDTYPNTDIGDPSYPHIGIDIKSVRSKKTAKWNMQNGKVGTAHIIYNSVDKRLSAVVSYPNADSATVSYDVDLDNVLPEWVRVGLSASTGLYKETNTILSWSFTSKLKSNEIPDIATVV

[9] = compounds binding Alexa647 anti-His antibody – biochemical, small-molecule microarray, 635 nm fluorescence, artefact control for SMM control protein annotation, primary screen (AID 1128); conditions: higher = more signal;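 also: score merges feature fluorescence with signal-to-noise for each printed compound spot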
[10] = test system: Human papillomavirus type 1a E7 protein (residues 1-88); test: HPV1a E7 small-molecule binders, primary screen, biochemical, small-molecule microarray, residues 1-88, 635 nm (AID 1129); conditions: small-molecule microarray binding, fluorescence 635 nm; higher = more signal
[11] = molecular target: Focal adhesion kinase 1 (Homo sapiens) (UniProt Q05397); test: PTK2 protein binding on printed compound slides – biochemical, small-molecule microarray, 635/667 nm fluorescence, BSA, DTT, primary screen (AID 1130); conditions: 635 nm fluorescence, higher = more signal;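 also: composite of spot emission at 667 nm and signal to noise over triplicate slides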
Chain of Focal adhesion kinase 1 (Homo sapiens) (Q05397 whole entry, looked up): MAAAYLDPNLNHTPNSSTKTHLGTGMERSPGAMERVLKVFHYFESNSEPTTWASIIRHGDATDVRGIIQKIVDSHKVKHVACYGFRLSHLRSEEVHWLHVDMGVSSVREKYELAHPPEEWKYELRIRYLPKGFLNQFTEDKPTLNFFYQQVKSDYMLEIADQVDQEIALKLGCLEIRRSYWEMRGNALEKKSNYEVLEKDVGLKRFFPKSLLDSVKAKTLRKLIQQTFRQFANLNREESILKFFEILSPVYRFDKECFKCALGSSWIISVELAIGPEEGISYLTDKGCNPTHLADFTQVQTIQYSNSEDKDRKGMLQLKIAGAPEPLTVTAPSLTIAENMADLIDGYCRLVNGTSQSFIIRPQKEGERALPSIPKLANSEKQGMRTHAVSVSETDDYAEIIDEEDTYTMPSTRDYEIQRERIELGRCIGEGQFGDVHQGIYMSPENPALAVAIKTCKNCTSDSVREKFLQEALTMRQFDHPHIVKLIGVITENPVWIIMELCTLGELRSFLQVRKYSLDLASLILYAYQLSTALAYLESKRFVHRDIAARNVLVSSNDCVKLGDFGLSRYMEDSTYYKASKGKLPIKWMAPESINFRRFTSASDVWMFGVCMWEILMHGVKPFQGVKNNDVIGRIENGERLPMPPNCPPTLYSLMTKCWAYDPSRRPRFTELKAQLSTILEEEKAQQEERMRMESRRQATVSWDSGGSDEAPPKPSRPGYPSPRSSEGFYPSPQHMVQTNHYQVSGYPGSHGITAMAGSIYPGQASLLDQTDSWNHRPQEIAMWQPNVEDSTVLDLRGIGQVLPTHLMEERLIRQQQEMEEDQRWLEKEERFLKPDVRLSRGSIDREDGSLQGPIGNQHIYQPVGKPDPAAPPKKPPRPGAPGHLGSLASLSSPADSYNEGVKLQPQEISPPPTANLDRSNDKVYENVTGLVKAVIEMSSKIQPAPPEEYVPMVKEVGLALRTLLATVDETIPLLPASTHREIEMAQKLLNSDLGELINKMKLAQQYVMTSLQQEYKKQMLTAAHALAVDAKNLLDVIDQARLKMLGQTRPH

[12] = test system: Fibrinogen (Alexa647-labelled); test: Alexa647-fibrinogen binding to printed small molecules – biochemical, small-molecule microarray, 635/667 nm fluorescence, artefact control for SMM control-protein annotation, profiling panel (AID 1131); conditions: fibrinogen-A647 binding fluorescence, higher = more signal;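 also: z-score merges 667 nm fluorescence with per-spot signal-to-noise over triplicate slides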
[13] = molecular target: Follistatin (Homo sapiens) (UniProt P19883); test: FST protein binding to printed compounds – biochemical, small-molecule microarray, 635/667 nm fluorescence, primary screen (AID 1132); conditions: 635 nm fluorescence, higher = more signal
Chain of Follistatin (Homo sapiens) (P19883 whole entry, looked up): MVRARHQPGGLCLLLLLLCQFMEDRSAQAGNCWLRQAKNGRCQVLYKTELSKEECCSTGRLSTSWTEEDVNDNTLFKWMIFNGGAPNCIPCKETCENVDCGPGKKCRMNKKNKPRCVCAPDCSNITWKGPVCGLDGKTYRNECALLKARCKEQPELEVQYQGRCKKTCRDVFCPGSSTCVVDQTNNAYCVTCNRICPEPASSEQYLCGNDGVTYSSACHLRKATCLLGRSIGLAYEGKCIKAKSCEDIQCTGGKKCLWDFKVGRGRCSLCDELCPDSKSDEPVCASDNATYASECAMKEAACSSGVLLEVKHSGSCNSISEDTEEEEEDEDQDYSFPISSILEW

[14] = molecular target: Fibroblast growth factor 2 (Homo sapiens) (UniProt P09038); test: basic fibroblast growth factor binding to printed compounds – biochemical, small-molecule microarray, 635/667 nm fluorescence, primary screen (AID 1133); conditions: FGF2, fluorescence 635/667, higher = more signal
Chain of Fibroblast growth factor 2 (Homo sapiens) (P09038 whole entry, looked up): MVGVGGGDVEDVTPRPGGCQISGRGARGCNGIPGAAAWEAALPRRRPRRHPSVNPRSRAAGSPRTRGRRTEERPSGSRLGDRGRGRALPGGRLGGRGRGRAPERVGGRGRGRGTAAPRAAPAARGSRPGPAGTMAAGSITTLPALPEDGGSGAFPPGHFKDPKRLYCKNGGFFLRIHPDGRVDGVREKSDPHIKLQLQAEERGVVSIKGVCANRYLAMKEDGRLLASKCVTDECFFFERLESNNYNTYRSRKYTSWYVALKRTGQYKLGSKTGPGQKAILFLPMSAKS

[15] = JC-1 mitochondrial potential readout, lung cancer cells – cell-based, A549, JC-1 fluorescence, basal, 24 h, 100 nL, profiling panel (AID 1138); conditions: higher = more signal;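 also: A549 lung adenocarcinoma cells under basal conditions with no added stimulus; test concentration not given here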
Lefty1 = Lefty1 protein binding to printed compounds – biochemical, small-molecule microarray, 635/667 nm fluorescence, primary screen (AID 1139); conditions: fluorescence 635/667, higher = more signal
[16] = test system: wheat germ agglutinin (Triticum aestivum), Alexa647-labelled; test: Alexa647-WGA lectin binding to printed small molecules – biochemical, small-molecule microarray, 635/667 nm fluorescence, artefact control for SMM control-protein annotation, profiling panel (AID 1140); conditions: WGA-A647 binding, 635 nm fluorescence, higher = more signal;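 also: score merges 667 nm feature emission with signal to noise over triplicate slides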
[17] = molecular target: Luciferin 4-monooxygenase (Photinus pyralis) (UniProt P08659); test: inhibition of purified Photinus pyralis luciferase – biochemical, luminescence, purified enzyme, 2006 set, primary screen (AID 1141); conditions: purified firefly luciferase, SteadyGlo luminescence, 30 min; higher = more signal, called active from +8 up or from −8 down;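 also: cell-free assay with purified firefly luciferase at 100 ng per well in PBS; test concentration not given here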
Chain of Luciferin 4-monooxygenase (Photinus pyralis) (P08659 whole entry, looked up): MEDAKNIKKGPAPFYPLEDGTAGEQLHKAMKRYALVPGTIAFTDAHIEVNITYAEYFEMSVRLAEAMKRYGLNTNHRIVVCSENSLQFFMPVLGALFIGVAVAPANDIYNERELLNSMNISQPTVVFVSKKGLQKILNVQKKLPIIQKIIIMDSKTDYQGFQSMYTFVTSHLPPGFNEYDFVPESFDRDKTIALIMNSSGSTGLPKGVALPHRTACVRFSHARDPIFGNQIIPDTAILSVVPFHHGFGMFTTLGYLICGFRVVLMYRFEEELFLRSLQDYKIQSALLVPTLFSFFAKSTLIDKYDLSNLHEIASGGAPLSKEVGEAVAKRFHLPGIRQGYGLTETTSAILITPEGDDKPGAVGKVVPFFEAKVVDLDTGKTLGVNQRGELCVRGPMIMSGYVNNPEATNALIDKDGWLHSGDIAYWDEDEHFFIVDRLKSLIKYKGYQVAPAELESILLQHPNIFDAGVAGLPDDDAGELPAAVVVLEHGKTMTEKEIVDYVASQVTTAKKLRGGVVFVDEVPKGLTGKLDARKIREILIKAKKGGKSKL

Row | SMILES | composite z-score (Albumin (Bos taurus)) | composite Z-score [1] | composite z-score [2] | composite z-score [3] | composite z-score [4] | composite z-score [5] | composite z-score [6] | composite z-score (Sam68 (KHDRBS1)) | composite z-score [7] | composite z-score [8] | composite z-score [9] | composite z-score [10] | composite z-score [11] | composite z-score [12] | composite z-score [13] | composite z-score [14] | z-score [15] | composite z-score (Lefty1) | composite z-score [16] | z-score [17]
1 | O=C1c2ccccc2[C@@]2(Cc3ccccc3N(CC(F)(F)F)C2=O)[C@H](c2ccc(CO)cc2)N1C1CCCCC1 | -0.976 | -0.336 (inactive) | 0.157 | -0.122 | 0.807 | 0.31 | 0.48 | 0.588 | 0.759 | 0.709 | -0.194 | -0.07 | -0.103 | -0.243 | 1.06 | 1.06 | 0.835 | 0.531 | -0.643 | -0.637 (inactive)
2 | C=CCNC(=O)[C@H]1[C@@H]2C(=O)O[C@@H](c3ccccc3)[C@@H](c3ccccc3)N2[C@@H](c2ccccc2OCCO)[C@]12C(=O)N(C(=O)OCCOC)c1ccc(C#CCNC(N)=O)cc12 | 0.676 | -0.0888 (inactive) | 0.0379 | -0.101 | 0.555 | 1.94 | 1.3 | 1.29 | -0.246 | 1.14 | 1.26 | 1.17 | 0.409 | 0.742 | 0.776 | 0.104 | 0.423 | 0.629 | 1.11 | -0.963 (inactive)
3 | C[C@H]1COC(=O)[C@H](Cc2ccccc2)NC(=O)[C@@H](C)COC(=O)[C@H](Cc2ccccc2)NC1=O | 0.732 | 0.0705 (inactive) | -0.0377 | -0.0967 | 0.447 | 0.612 | 0.275 | 1.27 | 0.845 | 0.892 | 1.46 | 1.12 | 0.327 | 0.194 | 0.593 | 0.635 | 1.04 | 1.03 | 0.523 | -0.443 (inactive)
4 | O=C1O[C@@H](c2ccccc2)[C@@H](c2ccccc2)N2[C@@H](c3ccc(O)cc3)[C@]3(C(=O)Nc4ccc(C#CC5(O)CCCCCC5)cc43)[C@@H](C(=O)Nc3nc4ccccc4s3)[C@H]12 | 0.839 | 0.751 (inactive) | 0.173 | 0.0943 | 0.0181 | 1.95 | 0.807 | 1.35 | 0.896 | 1.08 | 1.87 | 1.22 | 0.706 | 0.886 | 1.37 | 1.21 | -0.901 | 1.53 | 1.26 | -1.4 (inactive)
5 | CCOC(=O)C1=C[C@@H](c2ccccc2)N(S(=O)(=O)c2ccc(C)cc2)[C@H]1c1ccc(F)cc1 | 0.823 | -0.263 (inactive) | 0.0836 | 0.111 | 0.283 | 1.57 | 0.284 | 1.16 | -0.0043 | 1.12 | 0.986 | 1.14 | 1.23 | 0.995 | 1.06 | 0.47 | 0.994 | 0.207 | 1.08 | 1.54 (inactive)
6 | COC(=O)C[C@H]1O[C@]2(C(=O)N(C)c3ccccc32)[C@@H](C)[C@@H]1[Si](C)(C)c1ccc(OC)cc1 | 0.163 | -0.211 (inactive) | 0.0185 | -0.135 | 0.158 | 0.342 | 0.494 | 0.567 | 0.291 | 0.598 | 0.284 | 0.824 | 0.0035 | 0.728 | 0.328 | 0.792 | 0.569 | 1.33 | 0.332 | -0.274 (inactive)
7 | CC(=O)NCCCC[C@@H]1NC(=O)[C@@H]2C[C@H](C(=O)NCCCCCNC(=O)CS)[C@H](c3ccc(O)cc3)N2C1=O | -0.0591 | 1.43 (inactive) | -0.282 | -0.203 | 0.497 | 0.534 | -0.377 | -0.0077 | -0.13 | -0.579 | 0.133 | -0.265 | -0.295 | -0.786 | 1.44 | 0.746 | 1.18 | 1.4 | -0.802 | -1.88 (inactive)
8 | COc1cc2c(cc1OC)CN(C(=O)[C@H]1[C@@H]3C(=O)O[C@@H](c4ccccc4)[C@@H](c4ccccc4)N3[C@@H](c3ccc(O)cc3)[C@]13C(=O)Nc1ccc(C#CC4(O)CCCCCC4)cc13)CC2 | 0.693 | 1.04 (inactive) | 0.974 | 0.286 | 0.774 | 3.61 | 0.876 | 1.29 | 1.24 | 1.13 | 1.5 | 1.23 | 1.02 | 0.86 | 1.28 | 1.71 | -1.23 | 0.59 | 1.31 | -0.409 (inactive)
